Measured values published in PubChem BioAssay AID2279 (Southern Research Specialized Biocontainment Screening …, 2010).
Potency and affinity values are given separately. Active and inactive are the calls of the source. How the calls were made is not given here.

Assay: CCR5-tropic HIV-1 fusion blockers – cell-based, CCR5-tropic Env, dose response (AID 2279)
Settings: CCR5-tropic HIV-1 Env, reporter read-out; series mostly up to 50 µM; inhibition: at the top concentration

inhibition, inactive:
N#Cc1c(-c2ccccc2)nc(SCC(=O)N2c3ccccc3Sc3ccccc32)[nH]c1=O -1.64%
N=C1/C(=C\c2ccc(-c3cccc(C(=O)O)c3)o2)C(=O)N=C2SC=C(c3ccccc3)N12 16.1%
O=C(O)c1[nH]c2ccccc2c1C(c1c(F)cccc1Cl)c1c(C(=O)O)[nH]c2ccccc12 7.54%
CCCCCC(=O)Cc1cc(O)cc2c1C(=O)Oc1cc(O)c(C(=O)O)c(CCCCC)c1O2 28.4%
COc1cc(/C=C2\S/C(=N/S(=O)(=O)c3ccc(C)cc3)NC2=O)c([N+](=O)[O-])cc1OC -8.6%
Cc1ccc(Cl)cc1N1CCN(C(=O)Cc2c(C(=O)O)[nH]c3ccc(Cl)cc23)CC1 -12.9%
O=C(O)COc1ccc(/C=N/NC(=O)c2ccc(-c3csc(Nc4ccc(Cl)cc4)n3)cc2)cc1 7.13%
COc1cc(/C=C2/C(=O)NN(c3ccc(Cl)cc3)C2=O)ccc1OC(=O)c1ccco1 0.91%
CC(C)(C)c1ccc(S(=O)(=O)/N=C2\C=C(NS(=O)(=O)c3ccccc3)C(=O)c3ccccc32)cc1 13.5%
N#Cc1c(-c2ccccc2)nc(SCc2cccc(Cl)c2)[nH]c1=O -9.74%
O=S(=O)(Nc1nc(-c2sccc2Cl)cs1)c1cc(Cl)ccc1Cl -27.6% [at 25 µM]
COc1cc(NS(=O)(=O)c2ccc(NC(=S)NC(=O)c3sc4ccccc4c3Cl)cc2)nc(OC)n1 17.8%
CC1=C(C(=O)OC(C)C)C(c2ccc(Cl)cc2)n2c(s/c(=C\c3ccc(OCC(=O)O)cc3)c2=O)=N1 (centres undefined) 23.1%
COc1cc(/C=C2\C(=N)N3N=C(S(C)(=O)=O)SC3=NC2=O)ccc1OC(=O)c1cccs1 -6.46%
O=C1NN(c2ccccc2)C(=O)/C1=C\c1cccc(OC(=O)c2cccs2)c1 10.8%
O=C(O)/C=C/C(=O)Nc1ccc(C2(c3ccc(NC(=O)/C=C/C(=O)O)cc3)c3ccccc3-c3ccccc32)cc1 4.84%
CCc1nnc(NS(=O)(=O)c2ccc(NC(=O)/C=C/c3ccccc3Cl)cc2)s1 -11.5%
O=C(O)c1cc(-c2ccc(/C=N/Nc3ccc(Cl)cc3)o2)ccc1Cl 7.74%
CCCOc1ccc(C(=O)NNC(=S)NC(=O)c2cc(-c3ccccc3)nc3ccccc23)cc1 6.27%
CC(C)(C)OC(=O)N1CCC(c2cc(=O)n3[nH]cc(C(=O)Nc4ccc(F)c(Cl)c4)c3n2)CC1 5.55%
O=C(O)C1Nc2ccc(Br)cc2C2C=CCC12 (centres undefined) 5.92%
Cc1ccccc1C(=O)Nc1cccc(C(=O)N/N=C/c2cc(Cl)cc([N+](=O)[O-])c2O)c1 39.4%
Cc1ccc(NS(=O)(=O)c2ccc(N/N=C/c3ccccc3OCC(=O)O)c([N+](=O)[O-])c2)c(C)c1 -0.66%
COC(=O)c1sc(-c2ccc(C(C)(C)C)cc2)cc1NC(=O)COCC(=O)O 12.7%
CCc1nnc(NS(=O)(=O)c2ccc(NC(=S)NC(=O)/C=C/c3ccc(C(C)C)cc3)cc2)s1 37.6%
COc1ccc(NS(=O)(=O)c2ccc3c(c2)[C@H]2C=CC[C@H]2[C@@H](c2ccc(C(=O)O)cc2)N3)cc1 10%
CS(=O)(=O)C1=NSC2=NC(=O)/C(=C\c3cccn3-c3ccc(Cl)cc3)C(=N)N21 -11.3%
COc1cccc(-c2coc3c(C)c4oc(=O)c(CCC(=O)O)c(C)c4cc23)c1 37.9%
Oc1c(Br)cc(Br)c(/C=N/n2c(-c3ccccc3)n[nH]c2=S)c1Br 21.4%
O=C(COc1ccc(Cl)cc1)Nc1cc(NC(=O)COc2ccc(Cl)cc2)cc(C(=O)O)c1 -12.1%
O=C(O)c1cccc(-n2cccc2/C=C2/NC(=O)N(c3ccc(Cl)cc3)C2=O)c1 18.4%
O=C(NC(=S)Nc1ccccc1C(=O)O)c1ccc(-c2ccc(Br)cc2)o1 31.8%
Cc1ccc(-n2cccc2/C=C2/C(=N)N3C(=NC2=O)SN=C3S(C)(=O)=O)cc1Cl 0.44%
CCc1oc2ccccc2c1C(=O)c1cc(Br)c(O)c(Br)c1 31%
